The subject of experiment [1] is Wnt5a (protein binding on small-molecule microarray). As to the kind of experiment: Wnt5a binders on small-molecule microarray, primary screen, biophysical, 635/667 nm fluorescence (AID 1142).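 Note: fluorescence read at 667 nm with signal to noise per printed feature.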 The note with it: 635 nm fluorescence, higher = more signal.
Experiment [2] can be described thus: cell viability in Huh7 cells, primary screen, cytotoxicity control for HCV replication inhibitor project, CellTiter-Glo luminescence, basal, 48 h (AID 1143).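 Note: Huh7 hepatoma cells carrying a hepatitis C replication reporter with no stimulus; test concentration not given here.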 The settings on record: Huh7 HCV replicon, higher = more signal, called active from +8 up or from −8 down. On the technique in general: In ATP-based viability assays light output follows the ATP content of the culture.

Experiment [3] is described as follows: P. aeruginosa biofilm formation inhibitors, primary screen, PAO1 strain, BacTiter-Glo luminescence, LB-PBS (AID 1144). The note with it: 12 h, higher = more signal.
The nature of experiment [4]: CREB reporter modulators without forskolin, primary screen, cell-based, PC12, CRE-LacZ reporter, unstimulated (AID 1145). The note with it: no forskolin, luminescence, 4.5 h, higher = more signal, called active from +8 up or from −8 down.
The nature of experiment [5]: CREB reporter modulators under forskolin, primary screen, cell-based, PC12, CRE-LacZ reporter, forskolin-stimulated (AID 1146).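 Note: PC12 cells with 6xCRE LacZ reporter stimulated by forskolin 10 µM; beta-galactosidase reporter signal reflecting CREB driven transcription.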 The note with it: luminescence, 4.5 h, higher = more signal, called active from +8 up or from −8 down.
Experiment [6] concerns the target Streptavidin (Streptomyces avidinii) (UniProt P22629). As to the kind of experiment: streptavidin binders on small-molecule microarray, primary screen, artefact control for SMM compound annotation, biophysical, 635/667 nm fluorescence (AID 1147).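 Note: signal reflects streptavidin binding to arrayed compounds as a control protein.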 The settings on record: streptavidin binding, higher = more signal.
A short description of experiment [7]: small-molecule binders of probe aInhba, primary screen, biochemical, small-molecule microarray, 635/667 nm fluorescence (AID 1148).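 Note: score merges 667nm spot fluorescence with signal-to-noise for antibody binding to printed compounds.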 The settings on record: higher = more signal.
For experiment [8], the target named is Torsin-1A (Homo sapiens) (UniProt O14656). As to the kind of experiment: torsin A binders from cell lysate, primary screen, small-molecule microarray, wild-type, 635/667 nm (AID 1149). The note with it: COS7 hTOR1A-WT lysate, 635 nm fluorescence, higher = more signal.
Chain of Torsin-1A (Homo sapiens) (O14656 whole entry, looked up): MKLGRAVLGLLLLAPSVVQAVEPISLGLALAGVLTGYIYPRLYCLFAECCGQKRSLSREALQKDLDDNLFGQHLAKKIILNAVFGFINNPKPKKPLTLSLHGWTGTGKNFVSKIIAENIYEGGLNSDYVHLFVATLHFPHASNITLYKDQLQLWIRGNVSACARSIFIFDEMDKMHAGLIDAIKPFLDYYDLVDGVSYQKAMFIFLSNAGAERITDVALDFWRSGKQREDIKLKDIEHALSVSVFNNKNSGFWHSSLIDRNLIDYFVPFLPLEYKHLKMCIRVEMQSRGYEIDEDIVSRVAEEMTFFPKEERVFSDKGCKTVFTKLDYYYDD
Experiment [9] has the same target. Nature of the experiment: small-molecule binders of mutant TOR1A in lysate, primary screen, cell lysate, small-molecule microarray, COS7 lysate, 635/667 nm fluorescence (AID 1150).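 Note: score pools 667 nm emission and signal to noise measuring lysate protein binding.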 The note with it: COS7 hTOR1A mutant lysate, 635 nm fluorescence, higher = more signal.
Experiment [10] has as its system Sonic hedgehog protein (Shh). As to the kind of experiment: small-molecule binders of Shh protein, primary screen, biochemical, small-molecule microarray, 635/667 nm fluorescence (AID 1151).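 Note: Shh protein binding to compounds spotted on small-molecule microarray slides; score combines spot fluorescence intensity with signal-to-noise across triplicate slides.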 The note with it: small-molecule microarray binding, 635 nm fluorescence; higher = more signal.
Experiment [11] is described as follows: E. coli DRC41 culture turbidity changes, primary screen, E. coli filamentation inducer project, strain DRC41, OD650, 48 h (AID 1152).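 Note: E. coli MC1000 strain DRC41 lacking acrAB efflux pump and sulA.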 The settings on record: E. coli DRC41 (acrAB sulA), higher = more signal, called active from +8 up or from −8 down.
Experiment [12] is described as follows: small-molecule binders of probe aLefty1, primary screen, biochemical, small-molecule microarray, 635/667 nm fluorescence (AID 1153).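 Note: score merges spot fluorescence with signal-to-noise ratio from the scanned slide images.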 The settings on record: higher = more signal.
Experiment [13] can be described thus: PSAC antagonists in infected red cells, primary screen, cell-based, P. falciparum Indochina, OD700, 1 h (AID 1154). The settings on record: P. falciparum Indochina infected RBC osmotic lysis, higher = more signal, called active from +8 up or from −8 down.
A short description of experiment [14]: PSAC antagonists in infected red cells, primary screen, cell-based, P. falciparum Indochina, OD700, 2 h (AID 1155).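 Note: lysis reports solute entry through the parasite surface anion channel PSAC; channel blockers reduce lysis of infected cells.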 The note with it: P. falciparum Indochina infected erythrocytes, osmotic lysis OD700; higher = more signal, called active from +8 up or from −8 down.
Experiment [15] in a line: osmotic lysis modulators in infected erythrocytes, primary screen, PSAC antagonist project, cell-based, P. falciparum Indochina, OD700, 3 h (AID 1156). The note with it: higher = more signal, called active from +8 up or from −8 down.
The nature of experiment [16]: PSAC antagonists in infected red cells, primary screen, cell-based, P. falciparum Indochina, OD700, 18 h (AID 1157). The note with it: P. falciparum Indochina infected erythrocytes, osmotic lysis OD700, 18 h; higher = more signal, called active from +8 up or from −8 down.
Experiment [17] can be described thus: modulators of S6 phosphorylation in cells, primary screen, cell-based, A549, cytoblot, luminescence, serum-stimulated (AID 1158).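 Note: serum-stimulated A549 lung adenocarcinoma cells; signal is phosphorylated S6 detected by cytoblot immunostaining with HRP secondary.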 The settings on record: A549 phospho-S6 cytoblot, 5 h, higher = more signal.
The target in experiment [18] is NADPH oxidase 2 (Homo sapiens) (UniProt P04839). As to the kind of experiment: NOX2-dependent H2O2 signal modulators, primary screen, NOX inhibitor project, cell-based, HEK293-NOX2, PMA-stimulated, Amplex Red fluorescence (AID 1159). Note: test concentration not given here. The settings on record: 45 min, higher = more signal, called active from +8 up or from −8 down.
Chain of NADPH oxidase 2 (Homo sapiens) (P04839 whole entry, looked up): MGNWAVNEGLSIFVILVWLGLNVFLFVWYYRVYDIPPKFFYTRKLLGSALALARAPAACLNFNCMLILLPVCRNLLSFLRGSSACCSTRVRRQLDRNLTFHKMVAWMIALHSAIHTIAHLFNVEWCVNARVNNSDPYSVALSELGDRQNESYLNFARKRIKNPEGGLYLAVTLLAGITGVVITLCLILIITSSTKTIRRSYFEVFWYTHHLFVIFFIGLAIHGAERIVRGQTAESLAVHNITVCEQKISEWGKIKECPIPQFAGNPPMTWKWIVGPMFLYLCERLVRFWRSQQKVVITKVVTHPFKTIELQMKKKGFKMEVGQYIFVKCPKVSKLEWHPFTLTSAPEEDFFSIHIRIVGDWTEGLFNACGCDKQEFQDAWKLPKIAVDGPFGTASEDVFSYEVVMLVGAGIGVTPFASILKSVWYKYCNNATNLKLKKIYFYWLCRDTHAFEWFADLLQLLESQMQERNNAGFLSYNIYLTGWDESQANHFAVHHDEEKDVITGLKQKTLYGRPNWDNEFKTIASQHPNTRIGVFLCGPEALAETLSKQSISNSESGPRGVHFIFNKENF
Experiment [19] addresses NADPH oxidase 4 (Homo sapiens) (UniProt Q9NPH5). Nature of the experiment: NOX4-dependent H2O2 signal modulators, primary screen, NOX inhibitor project, cell-based, HEK293-NOX4, tetracycline-induced, Amplex Red fluorescence (AID 1160). The note with it: 45 min, higher = more signal, called active from +8 up or from −8 down.
Experiment [20] addresses NADPH oxidase 5 (Homo sapiens) (UniProt Q96PH1). Nature of the experiment: NOX5-dependent H2O2 signal modulators, primary screen, NOX inhibitor project, cell-based, HEK293-NOX5, Amplex Red fluorescence (AID 1161). The note with it: HEK293-NOX5, ionomycin, 45 min, higher = more signal.

Activity calls are given as the source filed them. Unless noted, the rule behind the calls is not given here.

Chain of NADPH oxidase 4 (Homo sapiens) (Q9NPH5 whole entry, looked up): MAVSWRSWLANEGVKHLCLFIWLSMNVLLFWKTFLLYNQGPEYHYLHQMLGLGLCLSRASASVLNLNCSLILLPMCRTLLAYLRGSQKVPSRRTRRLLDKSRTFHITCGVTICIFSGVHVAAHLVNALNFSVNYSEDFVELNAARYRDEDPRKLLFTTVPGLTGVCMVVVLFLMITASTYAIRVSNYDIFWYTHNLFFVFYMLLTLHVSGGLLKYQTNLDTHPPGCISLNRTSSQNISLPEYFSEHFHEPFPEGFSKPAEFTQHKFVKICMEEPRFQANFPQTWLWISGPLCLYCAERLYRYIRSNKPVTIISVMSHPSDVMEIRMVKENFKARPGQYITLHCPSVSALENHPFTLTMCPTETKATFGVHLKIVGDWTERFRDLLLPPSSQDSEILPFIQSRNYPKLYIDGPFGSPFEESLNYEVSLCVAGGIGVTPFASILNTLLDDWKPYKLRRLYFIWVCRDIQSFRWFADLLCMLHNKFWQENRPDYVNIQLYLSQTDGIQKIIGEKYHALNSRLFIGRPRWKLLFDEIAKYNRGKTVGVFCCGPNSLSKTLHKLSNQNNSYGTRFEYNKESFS
Chain of NADPH oxidase 5 (Homo sapiens) (Q96PH1 whole entry, looked up): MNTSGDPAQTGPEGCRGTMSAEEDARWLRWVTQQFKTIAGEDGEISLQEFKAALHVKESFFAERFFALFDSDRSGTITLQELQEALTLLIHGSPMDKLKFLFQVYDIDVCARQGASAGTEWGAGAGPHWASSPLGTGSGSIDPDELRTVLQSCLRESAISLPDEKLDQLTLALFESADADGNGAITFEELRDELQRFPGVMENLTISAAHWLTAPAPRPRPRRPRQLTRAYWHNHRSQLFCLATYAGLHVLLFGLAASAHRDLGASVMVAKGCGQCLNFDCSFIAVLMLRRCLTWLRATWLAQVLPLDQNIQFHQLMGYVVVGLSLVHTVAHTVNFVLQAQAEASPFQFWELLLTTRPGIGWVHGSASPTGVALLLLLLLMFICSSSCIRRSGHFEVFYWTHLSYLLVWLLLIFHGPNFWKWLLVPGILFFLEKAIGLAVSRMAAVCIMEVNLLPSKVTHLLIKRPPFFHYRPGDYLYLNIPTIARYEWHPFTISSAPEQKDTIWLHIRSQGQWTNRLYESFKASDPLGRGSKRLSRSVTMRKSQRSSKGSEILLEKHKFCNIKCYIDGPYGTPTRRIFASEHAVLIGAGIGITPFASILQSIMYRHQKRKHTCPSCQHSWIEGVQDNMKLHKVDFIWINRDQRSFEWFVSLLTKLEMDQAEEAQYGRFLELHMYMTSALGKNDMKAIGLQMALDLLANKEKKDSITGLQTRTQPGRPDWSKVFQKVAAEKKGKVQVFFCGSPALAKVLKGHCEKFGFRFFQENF
Chain of Streptavidin (Streptomyces avidinii) (P22629 whole entry, looked up): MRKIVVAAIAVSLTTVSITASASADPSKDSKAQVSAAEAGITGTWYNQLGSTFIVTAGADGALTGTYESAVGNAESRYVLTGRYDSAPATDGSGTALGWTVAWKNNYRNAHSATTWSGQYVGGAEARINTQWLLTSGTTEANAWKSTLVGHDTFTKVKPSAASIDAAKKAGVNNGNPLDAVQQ

As for `C=C(C)C1CN([C@H](CO)c2ccccc2)C(=O)/C1=C\c1ccccc1` (stereo not given in full), the composite z-score was -0.0623 in experiment [1]; -0.0971 in [6]; -0.0719 in experiment [7]; 0.0321 with Torsin-1A (Homo sapiens) [8]; 0.343 with Torsin-1A (Homo sapiens) [9]; 0.633 in experiment [10]. Also, the composite z-score in [12] is -0.147. Also, the z-score in experiment [2] was -4.75 (inactive); in [3], 1.3 (inactive); in experiment [4], 2.04 (inactive); in experiment [5], -0.391 (inactive); in experiment [11], 1.01 (inactive); in [13] it was -0.0012 (inactive). In addition, the z-score was -0.916 (inactive) in experiment [14]; -0.683 (inactive) in [15]; -1.8 (inactive) in experiment [16]; 1.59 in experiment [17]; -0.00303 (inactive) in experiment [18]; 0.0494 (inactive) in experiment [19]. In addition, the z-score in [20] was -1.27.
Turning to `COC(=O)C(CC#Cc1ccc2c(c1)[C@]1(C(=O)N2)[C@H](c2ccc(OCCO)cc2)N2[C@H](c3ccccc3)[C@H](c3ccccc3)OC(=O)[C@H]2[C@@H]1C(N)=O)C(=O)OC`, the composite z-score in experiment [1] was -0.0885; in experiment [6], 1.42; in [7], -0.0719; in the experiment with Torsin-1A (Homo sapiens) [8] it was 0.598; with Torsin-1A (Homo sapiens) [9] it was -0.127; in experiment [10], -0.315. In [12], the composite z-score was 0.0319. Also, the z-score in [2] is -2.24 (inactive); in experiment [3], -0.287 (inactive); in [4], -0.0246 (inactive); in experiment [5], 0.0658 (inactive); in experiment [11] it was -0.763 (inactive); in [13] it was 3.9 (inactive). In addition, the z-score is 1.36 (inactive) in experiment [14]; -0.623 (inactive) in [15]; 0.615 (inactive) in experiment [16]; -0.359 in experiment [17]; 1.56 (inactive) in experiment [18]; 0.784 (inactive) in [19]. Besides, the z-score in experiment [20] was found to be 0.345.
Take `COC(=O)[C@@]1(Cc2ccc(F)cc2)[C@H]2c3cc(C(=O)N4CCCC4)n(Cc4ccc(C(F)(F)F)nc4)c3C[C@H]2CN1C(=O)c1ccccc1`: the composite z-score in [1] was 0.406; in experiment [6] it was 1.99; in [7] it was -0.025; in the experiment with Torsin-1A (Homo sapiens) [8] it was 1.45; with Torsin-1A (Homo sapiens) [9], 1.14; in experiment [10], -0.388. This compound also displayed a composite z-score in experiment [12] of 0.93. Besides, the z-score is -2.55 (inactive) in experiment [2]; 0.193 (inactive) in experiment [3]; 0.197 (inactive) in [4]; -0.388 (inactive) in experiment [5]; -0.984 (inactive) in experiment [11]; 2.37 (inactive) in experiment [13]. The z-score in experiment [14] was 0.229 (inactive); in experiment [15] it was 2.16 (inactive); in experiment [16], 0.716 (inactive); in [17], -0.186; in experiment [18] it was 0.0745 (inactive); in [19], 0.488 (inactive). Besides, in experiment [20], the z-score is -2.46.
`CCCCC(=C=CC[C@@H](O)c1ccc(OCCO)cc1)CCO`: the composite z-score in [1] is -0.032; in [6] it was -0.217; in experiment [7], 0.0342; with Torsin-1A (Homo sapiens) [8] it was 0.112; with Torsin-1A (Homo sapiens) [9], 0.654; in experiment [10], 0.98. Besides, the composite z-score in experiment [12] stood at 0.0129. Also, the z-score in experiment [2] is -1.75 (inactive); in experiment [3] it was 0.234 (inactive); in experiment [4], 7.73 (inactive); in experiment [5], -0.882 (inactive); in experiment [11], 0.565 (inactive); in experiment [13], 6.76 (inactive). Also, the z-score in experiment [14] is 0.892 (inactive); in experiment [15], 0.249 (inactive); in experiment [16], 0.503 (inactive); in experiment [17], -0.481; in experiment [18], 1.14 (inactive); in experiment [19], 0.699 (inactive). For the same compound, the z-score in [20] is -0.192.
Take `Cc1ccc(N2C(=O)c3ccccc3[C@@H](C(=O)NCCN3CCOCC3)[C@@H]2c2ccc(CO)cc2)nc1`: the composite z-score in experiment [1] was -0.275; in experiment [6] it was -1.42; in [7] it was 0.0051; with Torsin-1A (Homo sapiens) [8] it was -2.75; with Torsin-1A (Homo sapiens) [9], -1.65; in experiment [10], 0.179. Besides, the composite z-score in experiment [12] is -0.303. Also, the z-score in [2] is 0.209 (inactive); in experiment [3], -0.479 (inactive); in [4], 0.145 (inactive); in experiment [5], -0.479 (inactive); in experiment [11], 0.279 (inactive); in experiment [13], 0.443 (inactive). Also, the z-score in [14] is -0.229 (inactive); in [15], -0.319 (inactive); in experiment [16], 0.155 (inactive); in experiment [17], -0.334; in experiment [18] it was 0.335 (inactive); in experiment [19], -0.36 (inactive). Further, in experiment [20], the z-score was -1.86.
